Our source for the outcome and AC50 values is PubChem BioAssay (EPA / NIEHS).

Usually AC50 stands for the midpoint of the concentration-response curve, whichever way the signal moves.

SMILES strings stand for the structures. Results filed as inconclusive are left out. Activity calls are given as the source filed them. Rule for the calls: active = hit-call score of the fitted dose curve at least 0.9, where 1 is the maximum; inconclusive = response in the unintended direction; inactive = score below 0.9.

Assay [1] concerns the target human Neurotensin Receptor (NTS), NTSR1 (gene 4923) (UniProt P30989). Put plainly: NVS_GPCR_hNTS: NovaScreen (NVS) G Protein-Coupled Receptor Assay for human Neurotensin Receptor (NTS) (AID 2283279). An outline of the steps:
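Compounds competed with a radiolabelled ligand for binding to CHO-derived human neurotensin receptor; bound signal counted after filtration, 1 h. Screened first at a single concentration of 25 uM in duplicate, then concentration series to 50 uM maximum for actives.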

Assay [2] concerns the target human Leukotriene B4 Receptor 1 (LTB4-BLT1), LTB4R (gene 1241) (UniProt Q15722). As to the kind of experiment: NVS_GPCR_hLTB4_BLT1: NovaScreen (NVS) G Protein-Coupled Receptor Assay for human Leukotriene B4 Receptor 1 (LTB4-BLT1) (AID 2283271). Summed up: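 Cell-free human neutrophil receptor preparation, 1 h exposure, radioligand binding read by filter scintillation counting. Single 25 uM duplicate screen, then concentration series topping at 50 uM; binding loss scored against DMSO baseline.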

Assay [3] deals with human Neurokinin, NK2 Receptor, TACR2 (gene 6865) (UniProt P21452). Put plainly: NVS_GPCR_hNK2: NovaScreen (NVS) G Protein-Coupled Receptor Assay for human Neurokinin, NK2 Receptor (AID 2283278).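 Note: actives reduce bound radioligand signal relative to DMSO baseline.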 An outline of the steps: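 Filter-based scintillation counting measured radioligand bound to receptor extracted from CHO cells, 4 hours after compound addition. Chemicals screened first at 25 uM in duplicate, with actives retested in concentration series relative to DMSO.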
Chain of human Neurokinin, NK2 Receptor, TACR2 (gene 6865) (P21452 whole entry, looked up): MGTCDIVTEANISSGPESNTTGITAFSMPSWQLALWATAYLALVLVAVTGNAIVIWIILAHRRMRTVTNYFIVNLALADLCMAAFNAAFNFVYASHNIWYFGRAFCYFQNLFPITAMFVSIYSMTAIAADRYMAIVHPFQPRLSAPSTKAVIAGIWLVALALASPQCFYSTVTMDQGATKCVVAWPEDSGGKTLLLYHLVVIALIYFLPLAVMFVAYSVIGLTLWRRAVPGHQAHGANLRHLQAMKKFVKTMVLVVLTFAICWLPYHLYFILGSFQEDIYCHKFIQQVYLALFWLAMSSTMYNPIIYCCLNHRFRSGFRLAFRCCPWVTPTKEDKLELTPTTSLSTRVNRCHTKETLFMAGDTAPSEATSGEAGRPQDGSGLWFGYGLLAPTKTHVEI

Assay [4] concerns the target human Thromboxane A2 Receptor (TXA2), TBXA2R (gene 6915) (UniProt P21731). Put plainly: NVS_GPCR_hTXA2: NovaScreen (NVS) G Protein-Coupled Receptor Assay for human Thromboxane A2 Receptor (TXA2) (AID 2283282).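 Note: actives reduce bound radioligand signal relative to DMSO baseline.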 An outline of the steps: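 Human platelet-derived receptor preparation incubated with test chemical and radiolabelled ligand for 1 hour, cell-free. Bound label was separated by filtration and counted; displacement relative to DMSO controls gave activity, screened at 25 uM, then titrated.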

The target of assay [5] is mouse Cholecystokinin, CCK1 Receptor (CCKA), Cckar (gene 12425) (UniProt O08786). As to the kind of experiment: NVS_GPCR_mCCKAPeripheral: NovaScreen (NVS) G Protein-Coupled Receptor Assay for mouse Cholecystokinin, CCK1 Receptor (CCKA) (AID 2283285). Summed up: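 Chemicals were first screened in duplicate at 25 uM, with those meeting threshold (e.g., 30% inhibition) retested in singleton concentration series to 50 uM maximum. Binding of radioligand to mouse pancreatic membranes was read after 2 h by filtration and scintillation counting.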
Chain of mouse Cholecystokinin, CCK1 Receptor (CCKA), Cckar (gene 12425) (O08786 whole entry, looked up): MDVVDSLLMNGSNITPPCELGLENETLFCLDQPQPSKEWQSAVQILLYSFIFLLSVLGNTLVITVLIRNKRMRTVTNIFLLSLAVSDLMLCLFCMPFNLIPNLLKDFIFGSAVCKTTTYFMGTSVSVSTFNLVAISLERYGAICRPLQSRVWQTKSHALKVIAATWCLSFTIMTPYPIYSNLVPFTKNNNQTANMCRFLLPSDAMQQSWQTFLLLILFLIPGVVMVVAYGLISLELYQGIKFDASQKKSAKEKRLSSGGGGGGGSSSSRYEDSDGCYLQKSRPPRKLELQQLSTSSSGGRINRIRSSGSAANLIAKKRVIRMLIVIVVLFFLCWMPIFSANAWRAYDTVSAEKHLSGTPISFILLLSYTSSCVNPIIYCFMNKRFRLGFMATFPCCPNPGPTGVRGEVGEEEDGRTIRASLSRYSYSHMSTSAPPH

For assay [6], the system named is rabbit Platelet Activating Factor Receptor (PAF), gene 100354046. Put plainly: NVS_GPCR_rabPAF: NovaScreen (NVS) G Protein-Coupled Receptor Assay for rabbit Platelet Activating Factor Receptor (PAF) (AID 2283287). An outline of the steps:
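Rabbit platelet membrane preparation; radioligand displacement read by filter-based scintillation counting 1 h after dosing, loss of signal versus DMSO. Primary screen in duplicate at 25 uM, actives followed up in concentration series.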

Assay [7] concerns the target D(1A) dopamine receptor (Homo sapiens) (UniProt P21728). Put plainly: NVS_GPCR_hDRD1: NovaScreen (NVS) G Protein-Coupled Receptor Assay for human Dopamine Receptor D1 (DRD1) (AID 2283269). An outline of the steps:
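HEK293-derived receptor preparation; radioligand competitive displacement; 1 h; filtration + scintillation counting. DMSO = negative control/baseline. Primary: 25 uM, duplicate; secondary: concentration–response for actives.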

Assay [8] deals with Muscarinic acetylcholine receptor M5 (Homo sapiens) (UniProt P08912). Put plainly: NVS_GPCR_hM5: NovaScreen (NVS) G Protein-Coupled Receptor Assay for human Muscarinic, M5 Receptor (AID 2283275). An outline of the steps:
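Chemicals passing a primary duplicate screen at 25 uM were run as singleton concentration series, maximum 50 uM. Displacement of a specific radioligand from CHO-extracted receptor was read by filter scintillation after 1 h, relative to DMSO.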

In assay [9] the target is human Purinergic Receptor P2Y, P2RY1 (gene 5028) (UniProt P47900). Put plainly: NVS_GPCR_hPY2: NovaScreen (NVS) G Protein-Coupled Receptor Assay for human Purinergic Receptor P2Y (AID 2283281). An outline of the steps: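 Filtration scintillation readout of radioligand displacement on U937 extract, measured 1 h post-dosing. Single 25 uM duplicate screen, then singleton concentration series to 50 uM for chemicals passing threshold; DMSO as baseline.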

The target in assay [10] is Muscarinic acetylcholine receptor M2 (Homo sapiens) (UniProt P08172). As to the kind of experiment: NVS_GPCR_hM2: NovaScreen (NVS) G Protein-Coupled Receptor Assay for human Muscarinic, M2 Receptor (AID 2283273). Summed up:
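Radioligand competition binding, cell-free, receptor from CHO; 1 h incubation; scintillation detection. Primary testing at 25 uM in duplicate.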

Assay [11] addresses human Histamine 1 Receptor (H1), HRH1 (gene 3269) (UniProt P35367). As to the kind of experiment: NVS_GPCR_hH1: NovaScreen (NVS) G Protein-Coupled Receptor Assay for human Histamine 1 Receptor (H1) (AID 2283268). Summed up:
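Filter-based scintillation detection of radioligand binding to human H1, 1 h incubation; chemicals screened in duplicate at 25 uM, then concentration-response; signal loss relative to DMSO taken as activity.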

Assay [12] addresses human Opioid Receptor Delta 1 (Opiate D1), OPRD1 (gene 4985) (UniProt P41143). As to the kind of experiment: NVS_GPCR_hOpiate_D1: NovaScreen (NVS) G Protein-Coupled Receptor Assay for human Opioid Receptor Delta 1 (Opiate D1) (AID 2283280). An outline of the steps: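 Membrane preparations from CHO cells bearing the human receptor were incubated 1 h with test chemical, and bound radioligand was counted after filtration. Actives from 25 uM duplicate screening were retested in concentration-response.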

For assay [13], the target named is Muscarinic acetylcholine receptor M1 (Homo sapiens) (UniProt P11229). As to the kind of experiment: NVS_GPCR_hM1: NovaScreen (NVS) G Protein-Coupled Receptor Assay for human Muscarinic, M1 Receptor (AID 2283270). Summed up:
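Actives from a duplicate 25 uM single-point screen were retested in concentration series. Binding measured as displacement of a radioligand from CHO-derived receptor preparation, 1 h incubation, filtration and scintillation counting, analysed as signal loss against DMSO.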

Assay [14] concerns the target Muscarinic acetylcholine receptor M3 (Homo sapiens) (UniProt P20309). Put plainly: NVS_GPCR_hM3: NovaScreen (NVS) G Protein-Coupled Receptor Assay for human Muscarinic, M3 Receptor (AID 2283272). Summed up:
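Radioligand displacement binding on human M3 receptor in CHO-derived membranes, 1 h incubation, filter-based scintillation counting. Primary screen in duplicate at 25 uM; actives followed up in concentration series; loss of signal versus DMSO.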

Assay [15] concerns the target human Muscarinic, M4 Receptor, CHRM4 (gene 1132) (UniProt P08173). As to the kind of experiment: NVS_GPCR_hM4: NovaScreen (NVS) G Protein-Coupled Receptor Assay for human Muscarinic, M4 Receptor (AID 2283274). An outline of the steps:
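Filter-based scintillation counting of radioligand bound to CHO-expressed human M4 preparations after 1 h; loss of signal fitted versus DMSO. Initial duplicate testing at 25 uM, concentration-response follow-up for actives.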

In assay [16] the target is human Orphanin, Opioid Related Nociceptin Receptor 1 (ORL1), OPRL1 (gene 4987) (UniProt P41146). Put plainly: NVS_GPCR_hORL1: NovaScreen (NVS) G Protein-Coupled Receptor Assay for human Orphanin, Opioid Related Nociceptin Receptor 1 (ORL1) (AID 2283283). Summed up: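 Cell-free binding using HEK293-derived receptor protein: radioligand displacement measured by filter scintillation 1 hour after dosing. Primary testing at 25 uM in duplicate, followed by singleton concentration series up to 50 uM; DMSO served as negative control.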

Assay [17] addresses human Neuropeptide Receptor Y1 (NPY1), NPY1R (gene 4886) (UniProt P25929). Put plainly: NVS_GPCR_hNPY1: NovaScreen (NVS) G Protein-Coupled Receptor Assay for human Neuropeptide Receptor Y1 (NPY1) (AID 2283276). An outline of the steps:
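Displacement of specific radioligand from NPY1 receptor of SK-N-MC origin, read by filtration and scintillation after 1 h. Compounds first tested at 25 uM in duplicate, then actives in concentration series; signal loss relative to DMSO.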

In assay [18] the target is human Vasopressin 1A Receptor (V1A), AVPR1A (gene 552) (UniProt P37288). As to the kind of experiment: NVS_GPCR_hV1A: NovaScreen (NVS) G Protein-Coupled Receptor Assay for human Vasopressin 1A Receptor (V1A) (AID 2283284). Summed up:
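Single-concentration duplicate screen at 25 uM, with concentration-response follow-up (top 50 uM) for actives. The assay measured displacement of a radioligand from human platelet-derived receptor after 1.5 h, detected by filtration and scintillation counting.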

The target of assay [19] is rat Serotonin, 5-Hydroxytryptamine Receptor 1 (5HT1), Non-Selective Binding, Htr1a (gene 24473) (UniProt P19327). Put plainly: NVS_GPCR_r5HT1_NonSelective: NovaScreen (NVS) G Protein-Coupled Receptor Assay for rat Serotonin, 5-Hydroxytryptamine Receptor 1 (5HT1), Non-Selective Binding (AID 2283286). Summed up: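 Binding of a radioligand to rat cortex membranes is read by filtration and scintillation counting after 1 h. Compounds were screened at 25 uM in duplicate. Actives were then titrated to a top of 50 uM. DMSO is the baseline.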

Chain of Muscarinic acetylcholine receptor M2 (Homo sapiens) (P08172 whole entry, looked up): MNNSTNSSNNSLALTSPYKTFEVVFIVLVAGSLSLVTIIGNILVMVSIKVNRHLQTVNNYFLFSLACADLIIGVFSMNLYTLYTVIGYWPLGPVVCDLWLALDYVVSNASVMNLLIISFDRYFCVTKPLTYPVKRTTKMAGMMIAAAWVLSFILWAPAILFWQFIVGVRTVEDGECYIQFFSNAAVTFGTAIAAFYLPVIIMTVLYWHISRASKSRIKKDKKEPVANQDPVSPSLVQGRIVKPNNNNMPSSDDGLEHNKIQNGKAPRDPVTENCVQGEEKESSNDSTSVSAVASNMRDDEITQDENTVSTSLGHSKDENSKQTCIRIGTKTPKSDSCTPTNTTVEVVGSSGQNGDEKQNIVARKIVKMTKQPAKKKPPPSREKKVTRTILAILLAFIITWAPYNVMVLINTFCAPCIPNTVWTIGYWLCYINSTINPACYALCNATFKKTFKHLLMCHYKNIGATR
Chain of human Muscarinic, M4 Receptor, CHRM4 (gene 1132) (P08173 whole entry, looked up): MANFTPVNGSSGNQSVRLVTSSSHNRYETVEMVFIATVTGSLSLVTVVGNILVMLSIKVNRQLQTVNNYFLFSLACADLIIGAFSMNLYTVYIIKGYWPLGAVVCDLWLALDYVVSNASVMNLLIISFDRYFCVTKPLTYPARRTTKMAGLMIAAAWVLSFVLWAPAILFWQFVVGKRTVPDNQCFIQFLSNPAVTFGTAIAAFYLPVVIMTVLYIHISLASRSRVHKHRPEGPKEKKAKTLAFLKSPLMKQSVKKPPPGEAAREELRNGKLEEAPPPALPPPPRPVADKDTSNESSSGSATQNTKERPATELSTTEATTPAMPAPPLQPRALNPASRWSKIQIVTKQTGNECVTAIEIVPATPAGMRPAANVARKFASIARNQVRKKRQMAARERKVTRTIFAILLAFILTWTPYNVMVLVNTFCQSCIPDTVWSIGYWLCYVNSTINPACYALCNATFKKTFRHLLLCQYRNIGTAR
Chain of D(1A) dopamine receptor (Homo sapiens) (P21728 whole entry, looked up): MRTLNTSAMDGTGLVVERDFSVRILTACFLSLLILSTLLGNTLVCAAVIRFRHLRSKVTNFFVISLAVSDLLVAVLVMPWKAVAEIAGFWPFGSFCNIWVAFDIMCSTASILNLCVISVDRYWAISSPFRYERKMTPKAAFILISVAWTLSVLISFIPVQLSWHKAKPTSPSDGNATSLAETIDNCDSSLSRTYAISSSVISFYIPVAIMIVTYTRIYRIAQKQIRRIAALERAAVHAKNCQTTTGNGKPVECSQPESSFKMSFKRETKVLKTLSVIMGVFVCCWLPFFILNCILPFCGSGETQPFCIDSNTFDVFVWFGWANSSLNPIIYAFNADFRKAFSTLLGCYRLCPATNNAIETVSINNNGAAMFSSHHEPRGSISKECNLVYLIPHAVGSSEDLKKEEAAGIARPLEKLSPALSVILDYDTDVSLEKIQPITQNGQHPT
Chain of human Opioid Receptor Delta 1 (Opiate D1), OPRD1 (gene 4985) (P41143 whole entry, looked up): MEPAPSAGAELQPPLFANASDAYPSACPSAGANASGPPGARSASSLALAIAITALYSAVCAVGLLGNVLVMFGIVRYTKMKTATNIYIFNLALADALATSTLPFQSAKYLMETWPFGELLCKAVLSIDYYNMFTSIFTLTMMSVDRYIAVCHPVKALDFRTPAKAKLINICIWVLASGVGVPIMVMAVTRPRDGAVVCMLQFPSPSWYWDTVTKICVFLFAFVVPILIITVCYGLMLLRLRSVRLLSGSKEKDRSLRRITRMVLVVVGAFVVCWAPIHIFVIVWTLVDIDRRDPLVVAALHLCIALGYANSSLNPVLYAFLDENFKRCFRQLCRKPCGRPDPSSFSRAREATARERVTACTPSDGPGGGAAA
Chain of human Thromboxane A2 Receptor (TXA2), TBXA2R (gene 6915) (P21731 whole entry, looked up): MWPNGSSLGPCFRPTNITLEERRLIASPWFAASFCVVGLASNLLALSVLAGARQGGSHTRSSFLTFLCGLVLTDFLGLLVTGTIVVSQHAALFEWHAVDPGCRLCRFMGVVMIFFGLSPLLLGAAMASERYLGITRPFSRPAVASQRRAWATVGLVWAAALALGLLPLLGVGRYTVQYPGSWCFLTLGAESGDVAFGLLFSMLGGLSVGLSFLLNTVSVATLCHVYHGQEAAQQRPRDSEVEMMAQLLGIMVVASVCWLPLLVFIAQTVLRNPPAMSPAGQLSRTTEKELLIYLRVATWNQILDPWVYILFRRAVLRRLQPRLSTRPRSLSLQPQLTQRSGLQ
Chain of human Leukotriene B4 Receptor 1 (LTB4-BLT1), LTB4R (gene 1241) (Q15722 whole entry, looked up): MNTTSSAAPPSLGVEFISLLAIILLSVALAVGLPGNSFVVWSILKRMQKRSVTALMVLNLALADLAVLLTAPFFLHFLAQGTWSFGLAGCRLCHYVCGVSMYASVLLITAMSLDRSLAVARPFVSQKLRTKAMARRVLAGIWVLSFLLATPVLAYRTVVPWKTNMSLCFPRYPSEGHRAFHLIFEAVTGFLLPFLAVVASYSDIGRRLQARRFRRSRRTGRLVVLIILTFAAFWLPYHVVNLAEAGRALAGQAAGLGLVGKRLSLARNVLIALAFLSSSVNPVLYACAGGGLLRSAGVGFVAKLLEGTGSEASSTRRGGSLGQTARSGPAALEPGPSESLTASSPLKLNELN
Chain of Muscarinic acetylcholine receptor M5 (Homo sapiens) (P08912 whole entry, looked up): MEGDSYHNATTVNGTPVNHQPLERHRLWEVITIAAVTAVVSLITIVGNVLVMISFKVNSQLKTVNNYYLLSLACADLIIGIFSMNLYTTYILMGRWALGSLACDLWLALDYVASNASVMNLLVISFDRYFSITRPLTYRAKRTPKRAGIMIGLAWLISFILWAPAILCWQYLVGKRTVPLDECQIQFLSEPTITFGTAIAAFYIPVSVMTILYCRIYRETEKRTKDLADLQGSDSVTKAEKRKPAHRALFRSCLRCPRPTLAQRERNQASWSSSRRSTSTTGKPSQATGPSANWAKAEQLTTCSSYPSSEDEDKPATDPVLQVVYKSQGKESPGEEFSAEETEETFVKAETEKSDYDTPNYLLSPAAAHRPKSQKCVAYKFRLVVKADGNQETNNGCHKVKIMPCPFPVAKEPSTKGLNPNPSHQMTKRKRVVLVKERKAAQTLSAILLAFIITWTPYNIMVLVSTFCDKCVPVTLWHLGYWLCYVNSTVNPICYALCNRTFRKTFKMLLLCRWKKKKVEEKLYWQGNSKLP
Chain of human Histamine 1 Receptor (H1), HRH1 (gene 3269) (P35367 whole entry, looked up): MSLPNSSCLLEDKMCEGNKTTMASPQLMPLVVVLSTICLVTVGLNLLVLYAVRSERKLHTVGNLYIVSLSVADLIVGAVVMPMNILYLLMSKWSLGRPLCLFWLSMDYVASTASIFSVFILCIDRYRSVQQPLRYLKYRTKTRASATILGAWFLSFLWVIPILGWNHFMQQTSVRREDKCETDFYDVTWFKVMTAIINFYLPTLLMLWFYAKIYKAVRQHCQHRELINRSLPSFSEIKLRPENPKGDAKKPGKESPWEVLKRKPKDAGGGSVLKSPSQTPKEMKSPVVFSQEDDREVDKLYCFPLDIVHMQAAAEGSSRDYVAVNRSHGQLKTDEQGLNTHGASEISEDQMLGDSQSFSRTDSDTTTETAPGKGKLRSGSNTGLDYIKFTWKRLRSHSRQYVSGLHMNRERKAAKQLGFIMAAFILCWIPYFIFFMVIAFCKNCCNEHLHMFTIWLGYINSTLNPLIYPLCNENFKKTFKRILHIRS
Chain of human Neurotensin Receptor (NTS), NTSR1 (gene 4923) (P30989 whole entry, looked up): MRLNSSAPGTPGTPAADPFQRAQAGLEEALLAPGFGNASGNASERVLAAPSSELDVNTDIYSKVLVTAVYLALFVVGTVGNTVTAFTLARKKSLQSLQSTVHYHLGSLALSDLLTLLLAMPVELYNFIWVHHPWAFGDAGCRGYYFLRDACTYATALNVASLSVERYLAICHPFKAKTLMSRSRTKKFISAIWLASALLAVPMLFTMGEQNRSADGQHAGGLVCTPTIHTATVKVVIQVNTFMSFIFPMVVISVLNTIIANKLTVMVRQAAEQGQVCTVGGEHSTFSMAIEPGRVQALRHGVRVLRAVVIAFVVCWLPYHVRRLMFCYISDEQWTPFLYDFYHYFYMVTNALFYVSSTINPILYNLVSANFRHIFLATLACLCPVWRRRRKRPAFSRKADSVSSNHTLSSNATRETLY

`CCCCOC(=O)CCCCC(=O)OCCCC`: in assay [1], the compound was classed as inactive.

With `CCc1cc(C2=C(C(=O)O)N(c3ccccc3C(F)(F)F)S(=O)(=O)c3ccccc32)cc2c1OCO2`, the AC50 in assay [2] is 17.1 µM (active); in assay [3] it was 25 µM (active); in assay [4] it was 3.08 µM (active); in assay [5], 16.6 µM (active); in assay [6], 4.11 µM (active).

Turning to `COc1ccc(OC(F)(F)F)cc1CN[C@H]1CCCN[C@H]1c1ccccc1`, the half-maximal activity concentration (AC50) in assay [7] was 25 µM (active); in assay [8], 9.18 µM (active); in assay [3], 13.5 µM (active).

`CS(=O)(=O)c1ccc([C@@H](C[C@H]2CCC(=O)C2)C(=O)Nc2cnccn2)cc1Cl`: in [9], the compound was called inactive.

For the compound `CC(=O)OCC(COC(C)=O)OC(C)=O`, the AC50 in [2] is 40.5 µM (active).

As to `CCCCC(CC)CO` (stereo unspecified), the compound was classed as inactive in assay [2].

As to `CC(=O)[C@@]1(O)CC[C@H]2[C@@H]3CCC4=CC(=O)CC[C@]4(C)[C@H]3CC[C@@]21C`, the concentration at half-maximal activity (AC50) in assay [10] is 0.617 µM (active).

`CSc1ccc(Oc2ccc(S(N)(=O)=O)cc2CN(C)C)cc1C`: the half-maximal activity concentration (AC50) was 19.6 µM (active) in assay [11], 5.11 µM (active) in [7], 6.33 µM (active) in assay [3] and 15 µM (active) in [12]. Moreover, the outcome in assay [2] was inactive.

Regarding `CCCCCCCCCCCCCCOS(=O)(=O)O`, the concentration at half-maximal activity (AC50) was 28.1 µM (active) in assay [11]; 5.18 µM (active) in assay [7]; 25 µM (active) in [13]; 25 µM (active) in assay [14]; 31.9 µM (active) in assay [15]; 16.5 µM (active) in assay [8]. Besides, the AC50 in assay [3] was 46.3 µM (active); in [12], 8.07 µM (active); in [9], 10.3 µM (active); in [4], 7.59 µM (active); in [16] it was 16.3 µM (active).

Turning to `COC(=O)[C@H]1[C@H]2C[C@@H]3c4[nH]c5cc(OC)ccc5c4CCN3C[C@H]2C[C@@H](OC(=O)c2cc(OC)c(OC)c(OC)c2)[C@@H]1OC`, in assay [6], the AC50 is 5.47 µM (active).

Take `O=C(NS(=O)(=O)/C=C/c1cccs1)c1ccc(F)cc1Br`: in assay [5], the half-maximal activity concentration (AC50) was 22.6 µM (active).

Regarding `O=NO`, the compound was classed as inactive in assay [15].

`O=Cc1ccccc1C=O`: the concentration at half-maximal activity (AC50) in [10] was 17 µM (active); in [17] it was 12.9 µM (active); in assay [4], 16.7 µM (active); in assay [16], 25 µM (active).

Turning to `CCCCCCC(CCCCCCCCCCC(=O)OCC(COC(C)=O)OC(C)=O)OC(C)=O` (stereo unspecified), the concentration at half-maximal activity (AC50) in assay [4] was 4.54 µM (active).

Turning to `S=c1[nH]c2ccccc2s1`, in [3], the outcome was inactive.

In the case of `OCC(O)CO`, in assay [12], the outcome was inactive.

Regarding `CO[C@@H]1COCC[C@@H]1N[C@@H]1CC[C@@](C(=O)N2CCc3ncc(C(F)(F)F)cc3C2)(C(C)C)C1`, the AC50 in assay [10] was 12.3 µM (active); in assay [15] it was 25 µM (active). Also, the outcome in assay [18] was inactive.

In the case of `CN(C)CCCN1c2ccccc2Sc2ccc(Cl)cc21`, the concentration at half-maximal activity (AC50) was 25 µM (active) in assay [3], 14.5 µM (active) in assay [1], 21.8 µM (active) in assay [5] and 8.89 µM (active) in assay [19].
